Screening results: PubChem BioAssay, several laboratories
Rows were chosen to be rich in hits. Some 0.97% of all compounds tested hit in one or more screens of this group.
RPL19A TOR yeast: alters RPL19A-GFP fluorescence in TOR pathway yeast screen | S. cerevisiae RPL19A-GFP strain, flow cytometry, 3 h; stronger effect = lower value | percent response vs DMSO, % at 10 µM | 330,000 compounds, 0.3% hits;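 active = percent response vs DMSO below 50%; inconclusive = fewer than 70 events counted for the yeast strain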;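 also: median channel GFP fluorescence of the barcoded RPL19A-GFP strain; ratio of sample median GFP to plate DMSO average so 100% = DMSO; lower means less RPL19A-GFP as with rapamycin TOR inhibition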
AGP1-GFP MLPCN: alters AGP1-GFP fluorescence in TOR pathway yeast screen; S. cerevisiae AGP1-GFP multiplex flow cytometry, 3 h; GFP as percent of DMSO wells; GFP response vs DMSO, % at 10 µM; 320,000 compounds, 0.02% hits; AID 2066;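 active = GFP response relative to DMSO above a set limit, near screen average plus 3 SD, cut at about 150% in these data; inconclusive = fewer than 70 cells counted for the yeast strain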;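 also: median GFP channel fluorescence of the gated AGP1 strain per well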
CIT2 TOR yeast: yeast TOR pathway CIT2-GFP modulation | S. cerevisiae CIT2-GFP strain, flow cytometry, 3 h; 100 means same as DMSO wells | GFP response vs DMSO, % at 10 µM | 320,000 compounds, 0.065% hits | AID 2029;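 active = GFP response relative to DMSO above a set limit, near the screen mean plus 3 SD, cut at about 150% in these data; inconclusive = Fewer than 70 cells measured for a yeast strain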;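 also: ratio of well median GFP fluorescence to mean of DMSO wells on the plate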
MEP2-GFP yeast: yeast TOR pathway MEP2-GFP modulation; 330,000 compounds, 0.51% hits; GFP response vs DMSO, % at 10 µM; AID 2016; S. cerevisiae MEP2-GFP strain, flow cytometry GFP, 3 h; 100% = DMSO control level;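 active = GFP response versus DMSO above a set limit, roughly screen mean plus 3 SD, cut at about 180% in these data; inconclusive = fewer than 70 cells counted for a yeast strain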;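 also: median GFP fluorescence of the barcode-gated MEP2-GFP cells per well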
GASC-1 inh: blocks human GASC-1 demethylase activity. Q9H3R0. inhibition, % at 2.35 µM. 330,000 compounds, 0.069% hits. GST-JMJD2C(1-420) H3K9me3 demethylation, DELFIA europium;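 active = more than half of a compound's replicate wells show inhibition beyond 50%, single wells judged on their own value; inconclusive = some, but no more than half, of replicates pass 50% inhibition; inactive = no replicate passes 50% inhibition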;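 also: signal counts dimethyl H3K9 product captured on neutravidin plate; 0% = median of DMSO wells and 100% = 0.3 times that DMSO median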
Target sequence (Q9H3R0 1-420 limits assumed): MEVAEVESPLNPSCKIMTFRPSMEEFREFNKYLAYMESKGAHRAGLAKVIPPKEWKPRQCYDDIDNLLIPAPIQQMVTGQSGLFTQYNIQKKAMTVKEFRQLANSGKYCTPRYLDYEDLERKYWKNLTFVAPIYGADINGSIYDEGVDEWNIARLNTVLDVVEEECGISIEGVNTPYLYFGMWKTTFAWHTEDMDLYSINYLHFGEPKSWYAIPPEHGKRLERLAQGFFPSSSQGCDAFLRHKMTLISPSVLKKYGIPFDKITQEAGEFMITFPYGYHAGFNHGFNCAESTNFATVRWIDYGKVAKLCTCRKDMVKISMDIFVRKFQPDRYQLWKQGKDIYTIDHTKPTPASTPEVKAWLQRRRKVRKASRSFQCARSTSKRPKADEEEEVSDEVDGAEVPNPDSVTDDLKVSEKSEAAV
LAP4 TOR yeast: yeast TOR pathway LAP4-GFP modulation; S. cerevisiae LAP4-GFP multiplex, flow cytometry GFP, 3 h; median GFP as percent of DMSO wells; GFP response vs DMSO, % at 10 µM; 320,000 compounds, 0.34% hits;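 active = GFP response vs DMSO above a set limit, about the screen mean plus 3 SD, cut at about 150% in these data; inconclusive = under 70 cell events counted for the yeast strain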
Numbers without * were called inactive; ? = inconclusive; / = no result shown; [ ] = remark or other dose.

SMILES	RPL19A TOR yeast	AGP1-GFP MLPCN	CIT2 TOR yeast	MEP2-GFP yeast	GASC-1 inh	LAP4 TOR yeast
Cc1ccc(OCCC(=O)OCC(=O)NC2CCS(=O)(=O)C2)cc1 (centres undefined)	98	118	103	92	25	105
COC(=O)c1ccc(S(=O)(=O)N2CCOCC2)o1	93	115	159*[may fluoresce green]	112	2	105
CC(C)CCNc1nc(N)c([N+](=O)[O-])c(N2CCCCCC2)n1	100	108	96	109	5	/
Cc1cc(C)nc(S/C=C/C(=O)c2ccccc2F)n1	100	112	110	98	-8	182*
CCN(CC)S(=O)(=O)c1ccc(C(=O)N(c2ccc(C)cc2)C2C=CS(=O)(=O)C2)cc1 (centres undefined)	41*[may fluoresce violet]	?	?	160	6	62
CN(C)C(CNC(C(=O)Nc1ccc(F)cc1)c1ccccc1)c1ccccc1 (centres undefined)	94	98	108	95	11	103
CCOC(=O)CSc1nc2cc(C)ccc2cc1C#N	56	21	?	359*[may fluoresce violet]	-5	110
COc1cccc(CNS(=O)(=O)c2ccc3c(c2)C(C)(C)C(=O)N3C)c1	101	103	110	105	-9	101
O=c1cnnc(SCc2ccc([N+](=O)[O-])cc2)[nH]1	115	108	174*	166	-6	121
COc1ccc(OC)c(S(=O)(=O)n2ccc(C)n2)c1	85	13	?	259*[may fluoresce violet]	-2	85
CCCCC(CC)CNC(=O)C(=O)c1ccccc1NC(C)=O (centres undefined)	41*[may fluoresce violet]	17	?	191*[may fluoresce violet]	-2	92
O=C(O)c1cc(O)c2c(c1)[C@@H]([C@H]1c3cc(C(=O)O)cc(O)c3C(=O)c3c(O[C@@H]4O[C@H](CO)[C@@H](O)[C@H](O)[C@H]4O)cccc31)c1cccc(O[C@@H]3O[C@H](CO)[C@@H](O)[C@H](O)[C@H]3O)c1C2=O	96	100	94	106	91*	104
CCOc1ccc(-c2nnc(-c3ccccc3)o2)cc1	30*[may fluoresce violet]	/	?	394*[may fluoresce violet]	1	94
N=c1c(C(=O)NCc2ccco2)cc2c(=O)n3ccccc3nc2n1CCc1ccccc1	48*	74	89	325*	-7	93
O=C(NCCCN1CCCCC1)c1ccc(CS(=O)c2ccc(Cl)cc2)o1 (centres undefined)	111	108	111	114	9	108
Cc1nn(Cc2ccc(Cl)c(Cl)c2)c(C)c1NC(=O)c1sc2ccccc2c1Cl	100	99	94	100	17	99
CCc1sc(C(=O)N2CCc3ccccc32)cc1C	94	98	86	111	13	158*
CC1CN(CCc2ccccc2)c2nc3c(c(=O)n(C)c(=O)n3C)n2C1 (centres undefined)	111	107	99	116	-3	122
O=C(COC(=O)CNC(=O)c1ccc(Cl)cc1Cl)NNC(=O)c1ccccc1F	121	129	120	141	4	146
CCN(Cc1cc(=O)[nH]c2ccccc12)C(=O)c1ccc(C)cc1	101	105	100	106	1	102
O=C1Nc2ccc([N+](=O)[O-])cc2OC1CCN1CCN(Cc2ccccc2)CC1 (centres undefined)	85	?	94	?	5	80
c1ccc(-c2nnc(-c3ccccn3)nn2)nc1	97	93	92	99	13	97
CS(=O)(=O)N1CCN(c2ccccc2NC(=O)c2cc3ccccc3o2)CC1	24*[may fluoresce violet]	?	?	345*[may fluoresce violet]	11	88
O=C1NC(=S)N/C1=C\c1ccccc1OCc1ccc(C(=O)O)cc1	109	104	91	104	1	103
O=C(N/N=C/c1ccc(O)cc1)Nc1cccc2nsnc12	97	97	90	100	-16	108
CC(C)Nc1nc(-c2ccccc2)nnc1-c1ccccc1	66	168*	136	795*	0	157*
